# Source: PubChem BioAssay (National Center for Advancing Translational Sciences (NCATS))
# TDP1 cell CPT = qHTS for Inhibitors of human tyrosyl-DNA phosphodiesterase 1 (TDP1): qHTS in cells in presence of CPT; chicken DT40 Tdp1-/-;hTDP1 cells + 20 nM CPT, ATP luminescence, 48 h; Potency, µM (titrated, usually from 46.2 µM), for the others: top-dose activity change, negative = growth inhibition, hits mostly inhibitors; actives 12% (n = 420,000); also: potency is read from the fitted curve at half-maximal effect; nearly all actives have a fitted effect of over 55% in size
#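 Cell growth measured by CellTiter-Glo luminescence after a minimum 48 h, 37 C compound exposure with 20 nM CPT in Tdp1-knockout DT40 cells stably expressing hTDP1, seeded 400/well; qHTS titration format.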
# HT1080NT lethal = qHTS for induction of synthetic lethality in tumor cells producing 2HG: qHTS for the HT-1080-NT fibrosarcoma cell line | HT-1080-NT fibrosarcoma viability, CellTiter-Glo ATP luminescence, 48 h | Potency, µM (highest dose often 46.1 µM), for the others: top-dose activity, negative = less viability, most hits filed as cytotoxic | actives 1.6% (n = 360,000) | AID 686970, 2013;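 also: NT is the 2HG producing partner of a matched IDH1 knockdown line; potency is read from the fitted curve at half-maximal effect; 0% = DMSO-treated cells and -100% = media-only wells without cells; nearly all actives have a fitted effect of over 55% in size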
#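 Toxicity toward the 2HG-producing NT line was scored as %Activity, normalised to DMSO and no-cell wells, from CellTiter-Glo luminescence after 48 hours' treatment.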
# TDP1 cell noCPT = qHTS for Inhibitors of human tyrosyl-DNA phosphodiesterase 1 (TDP1): qHTS in cells in absence of CPT | DT40 Tdp1-/- hTDP1 cells, no CPT, ATP luminescence, 48 h | Potency, µM (highest dose often 46.2 µM), for inactives: at the top dose activity change, negative = growth inhibition, hits mostly inhibitors | actives 15% (n = 420,000); also: potency is read from the fitted curve at half-maximal effect; nearly all actives have a fitted effect of over 55% in size
#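 Camptothecin absent (DMSO only). Human TDP1-complemented DT40 knockout cells, 400 cells/well, 37 °C for minimum 48 hr; ATP measured via CellTiter-Glo, 30 min dark incubation, luminescence.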
# IL-1B inflam inh = qHTS for Inhibitors of Inflammasome Signaling: IL-1-beta AlphaLISA Primary Screen. activity change, % at 57.5 µM. THP-1 LPS/ATP IL-1B secretion, AlphaLISA, 16 h; hits give low values. actives 4.7% (n = 360,000). AID 743279, 2014; in the data active = activity change below about -50%; inconclusive = mostly about -30% to -49%
#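 THP-1 cells pretreated 1 hr with compounds (up to 57.5 uM final), then stimulated with LPS (250 ng/mL final) plus ATP (1.25 mM final); secreted IL-1B measured by AlphaLISA after 16 hr, decreased signal indicating inhibition.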
# HT1080 IDH1KD tx = qHTS for induction of synthetic lethality in tumor cells producing 2HG: qHTS for the HT-1080-IDH1KD cell line; HT-1080 IDH1 knockdown viability, ATP luminescence, 48 h; actives 2% (n = 360,000); Potency, µM (doses to about 46.1 µM), for inactives: top-dose activity, negative = toxicity, most hits filed as cytotoxic;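 also: potency is read from the fitted curve at half-maximal effect; 0% = DMSO wells and -100% = cell-free medium wells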
#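 HT-1080-IDH1KD cells (IDH1 knocked down), 750/well in RPMI with 5% FBS, treated with compound 48 h at 37 degrees C. Viability by CellTiter-Glo luminescence, normalised to DMSO and no-cell wells; concentration-response curves classed.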
# ELG1 DNA repair = qHTS screen for small molecules that inhibit ELG1-dependent DNA repair in human embryonic kidney (HEK293T) cells expressing luciferase-tagged ELG1 | HEK293T ELG1-luciferase reporter, luminescence, 16 h; DNA damage induced by 5-fluorouridine | AID 504467, 2011 | actives 2.3% (n = 330,000) | Potency, µM (titrated, usually from 46.1 µM), for inactives: at the top dose activity change, negative = inhibition, usual class: inhibitors; also: potency is read from the fitted curve at half-maximal effect; nearly all actives have a fitted effect of over 55% in size
#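 HEK293T cells expressing luciferase-tagged ELG1 (2,000/well) received 5-Fluorouridine plus compound or DMSO for 16 hr at 37 °C. Luciferase was read by ONE-Glo luminescence after 30 min at room temperature.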
# The depositor's hits bear a star; ? = inconclusive; . = not tested or not shown; ! = not confirmed by another sample. A selection: hits, their analogues and other compounds. The true share with any hit is near 19%. Unless noted, calls follow the shape of the dose curve; as a rule, active = well fitted curve in the direction sought with a large enough effect; inconclusive = small, poorly fitted or top-dose-only effect, or another doubt; inactive = no such curve, though single readings can be large; an effect the other way counts as inactive or inconclusive. Unless noted, % is scaled to controls: 0 for no effect and ±100 for the full control effect.
SMILES,TDP1 cell CPT,HT1080NT lethal,TDP1 cell noCPT,IL-1B inflam inh,HT1080 IDH1KD tx,ELG1 DNA repair
C[C@@H]1CN([C@@H](C)CO)C(=O)c2cc(NC(=O)Nc3ccc(F)cc3)ccc2O[C@@H]1CN(C)Cc1ccc(Oc2ccccc2)cc1,?,?,20.6µM*,0.0,16.4µM*,-8.4%
CCN(CC(=O)Nc1cc(Cl)ccc1C)C(=O)C1CCN(c2ncnc3sc(C)c(C)c23)CC1,18.4µM*,?,6.51µM*,-12.3,?,.
O=C(/C=C/c1cccc([N+](=O)[O-])c1)Nc1cccc(NC(=O)c2cccs2)c1,5.8µM*,-19.0%,18.4µM*,-59.5*,-6.4%,18.4µM*
Cc1ccc2c(cnn2C(=O)CCCC(=O)NCc2ccc(Cl)cc2)c1,23.1µM*,?,?,-4.9,?,22.7%
CCOc1ccc(CNS(=O)(=O)c2c(C)nc3sccn3c2=O)cc1OC,2.5%,-1.4%,-10.4%,12.4,1.6%,-6.6%
CC1CC(OC(=O)c2ccccc2O)CC(C)(C)C1 (stereo not given),-14.5%,.,-18.1%,.,.,.
CCOC(=O)c1ccc(NC(=O)CCCn2c(=O)c3cccn3c3cccnc32)cc1,?,.,18.4µM*,.,.,.
O=C(NCc1ccc(F)cc1)C(=O)NCC1OCCN1S(=O)(=O)c1cc(F)ccc1F (stereo not given),-18.2%,7.8%,-8.0%,-12.5,4.7%,.
CCNC(=O)C1(C)CCCN(Cc2ccc(Oc3ccccc3)cc2)C1 (stereo not given),13µM*,17.5%,18.4µM*,-2.3,12.7%,.
CCC(C(=O)OC)n1nnc2sc(-c3ccccc3)cc2c1=O (stereo not given),?,.,14.6µM*,.,.,.
CCOc1ccc(CNC(=O)c2ccc3c(c2)c(C)c(C)n3Cc2ccccc2)cc1OC,11.6µM*,.,14.6µM*,.,.,.
COc1ccc(C(=O)c2cn(CC(=O)Nc3cc(C)ccc3C)c3nc(C)ccc3c2=O)cc1,-5.3%,.,-12.4%,.,.,.
CN(C)S(=O)(=O)c1ccc(NC(=O)CNc2cc(S(=O)(=O)N3CCCC3)ccc2OCC(F)(F)F)cc1,20.6µM*,-4.5%,18.4µM*,10.7,-9.2%,-26.6%
CC(=O)N1CCCc2cc(S(=O)(=O)NCc3ccc(C)cc3)ccc21,?,2.0%,13µM*,8.6,-13.4%,-2.6%
O=C(CC1(O)C(=O)Nc2ccc(Br)cc21)c1ccc2c(c1)OCO2 (stereo not given),25.9µM*,-6.6%,?,48.1,-13.6%,-4.6%
COc1cc(OC)c2ccc(=O)oc2c1C(CC(=O)N1CCOCC1)c1ccc2c(c1)OCO2 (stereo not given),-3.2%,3.4%,-18.0%,2.3,5.4%,12.9%
CC(C)(C)OC(=O)N1CCC(c2c(C(=O)NCc3ccccc3)cnn2-c2ccc(F)cc2)CC1,23.1µM*,.,18.4µM*,.,.,.
O=C(N/N=C/c1ccc2c(c1)OCO2)c1cc(-c2ccco2)nc2ccccc12,9.2µM*,4.11µM*,7.31µM*,20.2,3.66µM*,0.7%
CCOC1(c2ccccc2)CC1C(=O)N/N=C/c1cccc([N+](=O)[O-])c1 (stereo not given),?,11.2%,?,?,3.4%,-18.5%
CCCCC(C(=O)NC1CCCC1)N(C(=O)c1snc(C(N)=O)c1N)c1ccc(F)cc1 (stereo not given),?,-5.5%,?,6.9,-19.4%,-11.4%
Cc1ccccc1NC(=O)CCN1C(=O)c2ccccc2Sc2ncccc21,-26.9%,.,?,.,.,.
O=C(CSc1nnc(NC(=O)c2ccco2)s1)Nc1ccc(F)cc1F,1.5%,5.4%,5.2%,8.0,3.8%,24.8%
Cc1ccc(C(=O)Nc2cccc(C(=O)OCc3cc(=O)n4nc(C5CC5)sc4n3)c2)cc1,2.3%,.,-16.1%,.,.,.
COc1ccc(S(=O)(=O)N2CCC(C(=O)N[C@H](C(=O)NCc3ccccc3)C(C)C)CC2)cc1,25.0%,12.7%,?,19.5,-5.3%,.
CCN(CC(=O)Nc1ccc(S(=O)(=O)N2CCCC2)cc1)Cc1ccccc1,16.4µM*,5.0%,?,-4.3,-2.0%,-15.1%
SMILES,TDP1 cell CPT,HT1080NT lethal,TDP1 cell noCPT,IL-1B inflam inh,HT1080 IDH1KD tx,ELG1 DNA repair
CCCSCCCNC(=O)C1CCN(C(=O)c2cc3sccc3n2C)CC1,20.6µM*,.,20.6µM*,.,.,.
Cc1cccc(Cn2c(=O)n(-c3cc(C)cc(C)c3)c(=O)c3oc4ccccc4c32)c1,8.2µM*,.,11.6µM*,.,.,.
CC(C)(Oc1ccc(Cl)cc1)C(=O)NCc1n[nH]c(=O)c2ccccc12,20.6µM*,-22.7%,?,33.4,-5.2%,-7.0%
CCc1cccc(C)c1NC(=O)CCCn1c(=O)c2cccn2c2cccnc21,23.1µM*!,7.9%,?,-8.4,18.9%,2.7%
CC(C)CCNC(=O)C1(C)CCN1Cc1ccc(-c2ccccn2)cc1 (stereo not given),?,-17.2%,-72.4%,-7.9,-9.4%,.
CCCc1cc(C(=O)N2CCCC(N3CCN(c4ccccc4C)CC3)C2)n(C)n1 (stereo not given),16.4µM*,-2.9%,?,9.7,-1.4%,?
CC(=O)Nc1ccc(SCC(=O)Nc2ccccc2N2CCOCC2)cc1,-18.1%,-2.4%,-4.6%,-13.5,-3.9%,-6.4%
Cc1nc2c3cc(F)ccc3n(CCN3CCCCC3)c2s1,6.51µM*,20.6µM*,7.31µM*,?,?,0.2%
CCNc1ccc(S(=O)(=O)N2CCOCC2)cc1NCC(=O)Nc1cccc(Br)c1,7.31µM*,-2.7%,2.59µM*,-14.4,-20.2%,.
O=S1(=O)N=C(N/N=C/c2cccs2)c2ccccc21,-5.9%,-27.5%,?,-99.3*,?,3.6%
CSc1ccc(S(=O)(=O)NCC(=O)OCC(=O)N2CC(C)CC(C)C2)cc1[N+](=O)[O-] (stereo not given),0.8%,0.1%,9.1%,-1.1,-0.1%,5.3%
O=C(C#Cc1ccccc1)c1ccccc1,0.731µM*,?,0.581µM*,-108.2*,18.4µM*,.
CNc1ccccc1C(=O)N1CCc2c([nH]c3ccccc23)C1=O,?,.,-25.9%,.,.,.
